# From PubChem BioAssay
# MPTP inh – mitochondrial permeability transition pore inhibitors, primary screen, biochemical, isolated mouse mitochondria, absorbance; Ca2+ swelling absorbance, 30 min; inhibition, % at 10 µM; hit rate 1.4% among 360,000; AID 602449, 2012;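 active = inhibition of 50% or more, scaled per plate between neutral and stimulator controls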;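 also: 0% = DMSO wells given calcium and 100% = 1 mM EGTA wells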
# rCAG RNA binder – binders of r(CAG) RNA repeats, primary screen, biochemical, fluorescence | inhibition, % at 3 µM | r(CAG) RNA repeat, TO-PRO-1 dye displacement fluorescence | hit rate 1.3% among 370,000;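 active = inhibition above the plate cutoff, the mean of all test compounds on that plate plus 3 SD, cut at about 35% in these data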;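 also: 0% = DMSO alone and 100% = 100 µM mitoxantrone as full dye displacement; higher means more dye released from RNA so lower well fluorescence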
# Pemphigus Ab inh – inhibitors of pemphigus antibody binding to DSG3, primary screen, biochemical, bead-based, flow cytometry, scFv-GFP; AID 588358, 2011; hit rate 0.48% among 310,000; binding (percent of control), % at 10 µM; Desmoglein-3 (Homo sapiens), P32926; DSG3-coupled beads, scFv-anti-DSG3-GFP binding; active compounds read low;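 active = binding more than 3 SD below its plate's average and above zero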;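 also: hits lower antibody fragment binding to DSG3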
# ADAM10 inh – human ADAM10 inhibitors, primary screen, biochemical, QFRET, HTS | Disintegrin and metalloproteinase domain-containing protein 10 (Homo sapiens), O14672 | recombinant ADAM10, EDANS/DABCYL FRET peptide cleavage, 3 h | inhibition, % at 7 µM | hit rate 0.62% among 370,000 | AID 720582, 2013;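 active = inhibition above a per-campaign cutoff equal to the mean of compounds falling between control-based bounds plus 3 SD, cut at about 20% in these data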;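 also: 0% = DMSO wells while the 100% control is not disclosed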
# ADAM17 inh – ADAM17 inhibitors, primary screen, biochemical, QFRET. recombinant ADAM17, EDANS/DABCYL FRET peptide cleavage. hit rate 0.83% among 370,000. Disintegrin and metalloproteinase domain-containing protein 17 (Homo sapiens), P78536. inhibition, % at 6.95 µM;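 active = inhibition above the mean of compounds lying between control limits plus 3 SD, set per campaign, cut at about 8.5% in these data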;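 also: 0% = DMSO-only wells as the low control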
# KLK7 zymogen act – proKLK7 zymogen activators, primary screen, biochemical, fluorescence intensity. Kallikrein-7 (Homo sapiens), P49862. purified proKLK7, EDANS-DABCYL substrate fluorescence; 100% is mature enzyme control, 0% vehicle. activation, % at 7 µM. hit rate 0.9% among 370,000;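 active = activation above the mean of all tested compounds plus 3 SD, computed per campaign excluding outliers beyond control limits, cut at about 13% in these data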
# Target sequence (P49862 whole entry, looked up): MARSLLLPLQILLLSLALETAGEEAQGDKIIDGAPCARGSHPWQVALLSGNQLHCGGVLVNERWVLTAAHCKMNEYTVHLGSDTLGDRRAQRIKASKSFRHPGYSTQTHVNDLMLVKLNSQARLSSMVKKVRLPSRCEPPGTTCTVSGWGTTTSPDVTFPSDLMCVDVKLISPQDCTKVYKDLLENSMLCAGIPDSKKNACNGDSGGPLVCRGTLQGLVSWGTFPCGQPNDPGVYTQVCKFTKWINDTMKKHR
# MPTP counter – fluorescence retest of MPTP screen hits in isolated mitochondria, single concentration; hit rate 78% among 5,000; AID 624504, 2012; membrane potential, Rhodamine 123 fluorescence; inhibition, % at 10 µM; shares compounds with MPTP inh; in the data active = inhibition above about 22%;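 also: 0% = DMSO vehicle and 100% = positive control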
# MPTP abs DR – mitochondrial permeability transition pore inhibitors, dose response, biochemical, absorbance, uHTS hits; IC50, µM; hit rate 58% among 780; AID 651561, 2012; isolated mitochondria swelling; shares compounds with MPTP inh; in the data active = IC50 below about 20 µM
# MPTP counter DR – fluorescent counter-screen in isolated mitochondria, dose response, counter-screen for MPTP inhibitor project, biochemical, fluorescence, uHTS hits. IC50, µM. isolated mitochondria counterscreen, fluorescence read-out. AID 651564, 2012. hit rate 49% among 780. shares compounds with MPTP inh; in the data active = IC50 below about 80 µM
# * hit, by the source's call; i = inactive; . = no result given; ! = repeats disagree. In the library only some 4.7% were active in any assay of this set; here they are far more common.
SMILES,MPTP inh,rCAG RNA binder,Pemphigus Ab inh,ADAM10 inh,ADAM17 inh,KLK7 zymogen act,MPTP counter,others
CCc1ccccc1OC[C@@H](O)CN[C@H]1CCCc2ccccc21,103.7*,1.6,96.5,2.6,-1.1,0.4,8.4,MPTP abs DR=5.45*;MPTP counter DR=14.8*
CCCc1nc(SC2CCCC2)c2c(=O)n(C)c(=O)n(C)c2n1,71.8*,0.8,101.7,-2.9,1.2,-0.2,4.3,MPTP abs DR=i;MPTP counter DR=70.1*
C[C@H]1c2cccc(O)c2C(O)=C2C(=O)C3(O)C(O)=C(C(N)=O)C(=O)[C@@H](N(C)C)[C@@H]3[C@@H](O)[C@@H]21 (stereo partly drawn),85.0*,6.2,92.5,-3.0,-5.9,-4.7,-0.4,
C[C@@H]1CN([C@H](C)CO)C(=O)CCCn2nncc2CO[C@H]1CN(C)Cc1ccc2c(c1)OCCO2,-0.9,-2.2,.,-9.1,-4.4,-0.1,.,
COc1cc(CSc2nnnn2-c2ccc(C)cc2)cc(OC)c1OC,91.9*,-7.7,119.5,5.8,-0.5,0.0,88.6*,
CCCOc1ccc(S(=O)(=O)NNC(=O)c2cc3ccccc3o2)cc1,66.1*,6.2,98.5,9.2,4.9,0.4,31.4*,
O=S(=O)(c1ccc(Cl)cc1)N1CCC(O)(CN2CCN(Cc3ccccc3)CC2)CC1,0.0,-9.2,104.0,-8.9,-0.3,-0.3,.,
CCN(CC)C(=O)CN1C(=O)C2(OCC(C)(C)CO2)c2ccccc21,-1.7,-1.4,103.5,-6.0,-1.9,0.5,.,
CCCC[C@@H]1CN=C(N)N1CC(C)(C)C,0.3,6.4,104.6,2.2,-0.8,0.4,.,
Clc1ccc(CONc2ncnc3nonc23)c(Cl)c1,56.0*,0.5,99.4,-2.7,-0.4,0.6,95.8*,
FC(F)(F)c1cccc(NC(=S)NC(c2ccccc2)c2ccccc2)c1,70.3*,2.0,116.5,12.0,7.1,-0.2,83.4*,
O=C1CNC(=S)N1c1nc2ccccc2s1,-0.3,5.8,108.4,2.5,0.1,0.8,.,
FC(F)Oc1ccc(NC(=S)NC2CCCCCCC2)cc1,34.0,3.1,96.7,8.7,6.7,0.1,.,
N#Cc1cc(NC(=O)c2ccc(Cl)cc2)ccc1Sc1ccccc1,73.1*,8.9,.,5.8,4.8,-14.3,96.3*,
CCOc1ccccc1N(CC(=O)Nc1ccc(OC)c(OC)c1)S(=O)(=O)c1ccccc1,0.9,-2.6,118.4,0.6,-0.2,-0.3,.,
CCOC(=O)N1CCN(C(=O)C[C@@H]2C[C@@]3(C(=O)OCC)CCCC=C3N(CCC3=CCCCC3)C2=O)CC1,-2.6,1.5,.,-4.4,-3.8,0.3,.,
CN1CCN(C2Cc3ccccc3Sc3ccc(Cl)cc32)CC1 (stereo not drawn),87.3*,0.9,117.4,6.4,-2.4,0.1,-7.0,MPTP abs DR=6.83*;MPTP counter DR=44.8*
Cc1ccc(Nc2nc3nonc3[nH]c2=O)cc1C,69.4*,19.8,110.6,13.7,-1.0,0.7,101.7*,
COP(=O)(O)[C@@H](CC(C)C)NC(=O)OCc1ccccc1,.,1.1,.,-1.0,-1.3,-0.2,.,
Cn1nc(C(C)(C)C)cc1C(=O)NCc1cc(F)cc2c1OCOC2,92.3*,-4.0,103.5,-4.3,0.2,0.2,83.9*,
CCOc1ccc(Nc2nc(Cc3nnc(SCC(=O)c4ccc(C)c(C)c4)o3)cs2)cc1,83.0*,7.2,96.0,-3.4,0.3,0.3,74.1*,
O=C(NC(Cc1ccccc1)c1nc2ccccc2[nH]1)c1ccc(Cl)c([N+](=O)[O-])c1 (stereo not drawn),92.6*,3.0,88.4,7.4,-1.0,0.5,91.3*,
O=C1c2ccccc2C(=O)N1c1ccc(Cc2ccncc2)cc1,54.0*,-5.7,118.2,0.9,1.0,0.6,15.6,MPTP abs DR=i;MPTP counter DR=27.2*
CCOc1ccc(-n2c(SCC(=O)Nc3ccc(S(=O)(=O)Nc4cc(C)nc(C)n4)cc3)nnc2-c2ccncc2)cc1,.,20.3,.,-6.8,-2.7,-0.7,.,
FC(F)(F)c1cc(C(F)(F)F)c2ccc(N3CCN(c4ccc(Cl)cc4)CC3)nc2n1,42.4,3.1,102.4,-30.7,-6.8,1.6,.,
SMILES,MPTP inh,rCAG RNA binder,Pemphigus Ab inh,ADAM10 inh,ADAM17 inh,KLK7 zymogen act,MPTP counter,others
COc1cccc(C(=O)N2CCC[C@@H]2C(=O)N2CCC[C@@H]2C(=O)NCc2ccccc2)c1,.,1.9,.,-1.4,0.8,-0.1,.,
CC(=O)c1ccc(S(=O)(=O)NCCC(=O)OCC(=O)N(Cc2ccccc2)C(C)(C)C)cc1,0.4,1.1,.,7.7,2.2,-0.2,.,
C[C@@H]1ON(C)[C@H]2C[C@H]3c4[nH]c5c(-c6cccc(F)c6)cccc5c4CCN3C(=O)[C@@H]12,.,1.4,.,-174.8,-49.8,-5.5,.,
C/C(=N\NC(=O)Cc1cccs1)c1ccco1,.,6.2,.,-1.0,1.0,0.0,.,
COc1ccc(CN2C(=O)c3ccccc3C2=O)cc1,0.6,-6.2,120.2,9.2,-0.4,-0.1,.,
CCCCCCCCN1C(=O)[C@@H](CC(=O)N2CCSCC2)C[C@@]2(C(=O)OC)C1=C[C@H](C(C)(C)C)O[C@@H]2C,.,1.8,.,6.4,-0.3,0.3,.,
CC(C)(C)NC(=S)Nc1cccc(C(F)(F)F)c1,65.2*,-2.6,92.9,0.7,-3.2,0.3,84.2*,
CCCCCCCCCCCCCCCC(O)C(N)CO (stereo not drawn),80.1*,2.8,.,-11.4,-6.5,0.7,-7.3,
Cc1cccc(N=C2NC(=O)/C(=C/c3cccs3)S2)c1,-3.3,21.8,98.5,-8.5,3.5,-0.2,.,
Cc1ccc(-n2ncc3c(SCc4cccnc4)ncnc32)c(C)c1,87.7*,-6.2,100.3,13.7,4.2,0.2,81.9*,
COc1ccc(CN2CCC(n3nccc3NC(=O)CCc3ccccc3)CC2)c(C)c1C,0.9,-5.7,.,0.2,-1.9,-0.1,.,
CCOC(=O)c1ccc(Nc2ccc(C(C)=O)cc2)cc1,0.6,2.8,.,-88.0,-24.6,-0.7,.,
N#CC(C#N)=NNc1ccc(S(=O)(=O)N2CCCC2)cc1,99.1*,11.1,.,15.9,8.1,0.0,90.4*,
COc1ccc(Nc2nc(-c3ccccc3)nc3ccccc23)cc1,0.8,10.8,134.2,-7.1,0.9,2.4,.,
